Bioassay records as filed in PubChem BioAssay.
RORg inh: qHTS for inhibitors of ROR gamma transcriptional activity. 5.4% of 310,000 active. Drosophila S2 Gal4-RORgamma UAS-luciferase reporter, 20 h. Potency, µM (top dose mostly 53.6 µM), usual class: inhibitors; further: nearly all actives have a fitted effect of over 60% in size
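Compounds are pin-transferred onto Drosophila Schneider cells expressing a copper-inducible Gal4–ROR gamma transactivation domain fusion. After 1 hr, copper sulfate is added to 700 uM final; luciferase is read 20 hr later.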
Gal4-VP16 FLuc: VP16 counterscreen qHTS for inhibitors of ROR gamma transcriptional activity. 3.5% of 310,000 active. Potency, µM (series often up to 53.6 µM), usual class: inhibitors. Drosophila S2 Gal4-VP16 UAS-luciferase, luminescence, 20 h;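 further: Gal4-VP16 expression switched on by copper sulfate through the metallothionein promoter; nearly all actives have a fitted effect of over 50% in size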
B2AR arrestin: qHTS assay of beta-arrestin-biased ligands of beta2-adrenergic receptor; Beta-2 adrenergic receptor (Homo sapiens), P07550; beta-arrestin recruitment to beta2AR, cell-based reporter; Potency, µM (titrated, usually from 46.1 µM), usual class: activators; 0.02% of 330,000 active; further: nearly all actives have a fitted effect of over 65% in size
NPSR antagonist: qHTS Assay for Antagonists of the Neuropeptide S Receptor: cAMP Signal Transduction | CHO-NPSR cells, cAMP TR-FRET, antagonist mode | Potency, µM (series often up to 38.3 µM), hits mostly inhibitors | 1% of 220,000 active | AID 1461, 2008; further: nearly all actives have a fitted effect of over 50% in size
Target sequence (Q6W5P4 whole entry, looked up): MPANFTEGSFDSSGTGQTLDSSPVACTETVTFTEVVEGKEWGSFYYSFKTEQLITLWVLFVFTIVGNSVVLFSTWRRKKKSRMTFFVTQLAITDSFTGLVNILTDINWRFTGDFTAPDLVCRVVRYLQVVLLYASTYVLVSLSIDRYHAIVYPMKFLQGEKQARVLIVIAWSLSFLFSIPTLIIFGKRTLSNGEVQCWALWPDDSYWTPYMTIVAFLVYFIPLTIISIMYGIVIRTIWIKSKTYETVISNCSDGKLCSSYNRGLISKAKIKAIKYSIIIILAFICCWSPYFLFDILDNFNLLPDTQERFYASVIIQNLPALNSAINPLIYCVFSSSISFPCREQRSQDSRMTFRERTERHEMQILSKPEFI
A number is an active result; [ ] = another dose, or the depositor's remark. A selection: hits, their analogues and other compounds. The true share with any hit is near 5.7%. The call rests on the fitted dose curve; in most records, active means well fitted curve in the direction sought with a large enough effect; inconclusive means small, poorly fitted or top-dose-only effect, or another doubt; inactive means no such curve, though single readings can be large; an effect the other way counts as inactive or inconclusive.

How did COc1ccc(C(=O)N2CCC[C@@]3(CCN(c4cccc(-c5ccccc5)c4)C3)C2)cc1 do in these assays?
RORg inh: inactive; Gal4-VP16 FLuc: inactive

Results for S=c1[nH]nc(-c2cccs2)n1/N=C/c1c(Cl)cccc1Cl ?
RORg inh: 11.2µM; Gal4-VP16 FLuc: inactive; B2AR arrestin: inactive; NPSR antagonist: inactive

How did C=CCOc1ccc(C2NC(=S)NC(c3ccccc3)=C2C(C)=O)cc1OC (centres undefined) do in these assays?
RORg inh: 14.1µM; Gal4-VP16 FLuc: inactive; B2AR arrestin: inactive; NPSR antagonist: inactive

How did Cc1c(-c2cc(Br)ccc2O)nc2cc3c(cc2c1C)OCO3 do in these assays?
RORg inh: inactive; Gal4-VP16 FLuc: inactive; B2AR arrestin: inactive

Results for COc1cc(/C=N/NC(=O)c2ccoc2C)ccc1O ?
RORg inh: inconclusive; Gal4-VP16 FLuc: inactive; B2AR arrestin: inactive; NPSR antagonist: inactive

Results for CSc1ccc(/C=N/NC(=O)c2sccc2C)cc1 ?
RORg inh: 8.9µM; Gal4-VP16 FLuc: inconclusive; B2AR arrestin: inactive; NPSR antagonist: inactive

What do the screens show for `Cc1ccc(C)c2[nH]c(=O)c(CCNC(=O)c3cc4ccccc4o3)cc12`?
RORg inh: inactive; Gal4-VP16 FLuc: 13µM; B2AR arrestin: inactive; NPSR antagonist: inactive

What do the screens show for `CCOc1ccc(/C(CCC(=O)O)=N/NC(=S)NC(C)C)cc1`?
RORg inh: 11.2µM; Gal4-VP16 FLuc: inconclusive; B2AR arrestin: inconclusive; NPSR antagonist: inactive

What do the screens show for `S=c1[nH]nc(-c2ccc(Br)cc2)n1Cc1ccccc1`?
RORg inh: 2.2µM; Gal4-VP16 FLuc: 5.6µM; B2AR arrestin: inactive; NPSR antagonist: inactive

What do the screens show for `Cc1cc(C)cc(Nc2c3c(nc4ncnn24)CCC3)c1`?
RORg inh: inconclusive; Gal4-VP16 FLuc: 13µM; B2AR arrestin: inactive; NPSR antagonist: inactive

How did CC(=O)OC1CCC23CC1(C)CCC2C(C)(C)CC3OC(C)=O (centres undefined) do in these assays?
RORg inh: inactive; Gal4-VP16 FLuc: inactive

Results for COc1cc2[nH]c(=S)n(Cc3ccc(C)cc3)c(=O)c2cc1OC ?
RORg inh: 1.78µM; Gal4-VP16 FLuc: 3.16µM; B2AR arrestin: inactive; NPSR antagonist: inactive

What do the screens show for `CC(C)Cn1c(C23CC4CC(CC(C4)C2)C3)n[nH]c1=S`?
RORg inh: 3.2µM; Gal4-VP16 FLuc: 3.2µM; B2AR arrestin: inactive

Results for Cc1ccc2nc(C(O)C(O)c3nc4ccc(C)cc4[nH]3)[nH]c2c1 (centres undefined) ?
RORg inh: 7.1µM; Gal4-VP16 FLuc: 7.9µM; B2AR arrestin: inactive; NPSR antagonist: inactive

How did COC(=O)Cc1ccc(NC(=S)NCCSc2ccc(Cl)cc2)cc1 do in these assays?
RORg inh: 16µM; Gal4-VP16 FLuc: inconclusive; B2AR arrestin: inactive; NPSR antagonist: inactive

What do the screens show for `COc1ccc(-n2c(=O)c(CCc3ccccc3)nc3cnc(OC)nc32)cc1`?
RORg inh: inactive; Gal4-VP16 FLuc: inactive

How did CCOc1ccccc1-n1nnnc1SCC(=O)N1CCCC1=O do in these assays?
B2AR arrestin: inactive

Results for CCOC(=O)CCN1C(=O)[C@H]2[C@H]3[C@H](O)[C@H](O)C/C(=N/NC(=O)OCC)[C@H]3CC[C@@H]2C1=O ?
RORg inh: inactive[10 µM]; Gal4-VP16 FLuc: inactive[10 µM]

How did C=CCn1c(Cc2nc3ccc(Cl)cc3[nH]2)n[nH]c1=S do in these assays?
RORg inh: inconclusive; Gal4-VP16 FLuc: inactive; B2AR arrestin: inactive; NPSR antagonist: inactive

Results for O=C(O)c1ccccc1C(=O)Nc1ccccn1 ?
RORg inh: inactive[0.365 µM]; B2AR arrestin: inactive; NPSR antagonist: inactive

Results for CS(=O)(=O)c1ncc(Cl)c(C(=O)Nc2ccc(OC(F)F)cc2)n1 ?
RORg inh: 3.5µM; Gal4-VP16 FLuc: 1.3µM; B2AR arrestin: inactive

How did COc1ccc(-n2c(=O)cnc3cnc(N4CCOCC4)nc32)cc1 do in these assays?
RORg inh: inactive; Gal4-VP16 FLuc: inactive

Results for O=C1C=C(Nc2ccccc2O)c2ccccc2C1=O ?
RORg inh: inconclusive; Gal4-VP16 FLuc: 10µM; B2AR arrestin: inactive; NPSR antagonist: inconclusive

How did Cc1cccc(NC(=O)c2ccc3ccccc3n2)c1C do in these assays?
RORg inh: 1.8µM; Gal4-VP16 FLuc: inconclusive; B2AR arrestin: inactive; NPSR antagonist: inactive

How did COc1ncc2nc(-c3ccc(Cl)cc3)c(=O)n(CCC#N)c2n1 do in these assays?
RORg inh: inactive; Gal4-VP16 FLuc: inactive

How did Cc1sc2nc(-c3ccccn3)[nH]c(=O)c2c1-c1ccccc1 do in these assays?
RORg inh: 1.1µM; Gal4-VP16 FLuc: 4.5µM; B2AR arrestin: inactive; NPSR antagonist: inactive

Results for CC(=O)NCCNc1ncnc2ccc(-c3ccccc3C#N)cc12 ?
RORg inh: inactive; Gal4-VP16 FLuc: inactive

How did O=C(N/N=C/c1ccc(-c2cccc([N+](=O)[O-])c2)o1)c1ccc([N+](=O)[O-])cc1 do in these assays?
RORg inh: 2.5µM; Gal4-VP16 FLuc: 5µM; B2AR arrestin: inactive; NPSR antagonist: inactive

Results for CCOC(=O)C1=NN(C(=O)c2cccc(Br)c2)C(O)(C(C)(C)C)C1 (centres undefined) ?
RORg inh: 14µM; Gal4-VP16 FLuc: inconclusive; B2AR arrestin: inactive; NPSR antagonist: inactive

What do the screens show for `Cc1ccc(-n2c(NN)nc3ccccc3c2=O)c(C)c1`?
RORg inh: inconclusive; Gal4-VP16 FLuc: 20µM; B2AR arrestin: inactive; NPSR antagonist: inactive

What do the screens show for `COc1ccc(Cn2c(=S)[nH]c3cc(OC)c(OC)cc3c2=O)cc1`?
RORg inh: 3.55µM; Gal4-VP16 FLuc: inconclusive; B2AR arrestin: inactive; NPSR antagonist: inactive

How did O=c1cc(-c2ccco2)oc2c1ccc1ccccc12 do in these assays?
RORg inh: inactive; Gal4-VP16 FLuc: inactive; B2AR arrestin: inactive; NPSR antagonist: inactive

Results for NC1=NC(c2ccc(Br)cc2)n2c(nc3ccccc32)N1 (centres undefined) ?
RORg inh: inactive; Gal4-VP16 FLuc: inactive; B2AR arrestin: inactive; NPSR antagonist: inactive

How did C/C(=N\NC(=S)NCc1ccccc1)c1cccs1 do in these assays?
RORg inh: 0.447µM; Gal4-VP16 FLuc: 2µM; B2AR arrestin: inconclusive; NPSR antagonist: inactive

What do the screens show for `Cc1ccc(C)c2sc(NC(=O)c3ccc(N4C(=O)CCC4=O)cc3)nc12`?
RORg inh: 0.2µM; Gal4-VP16 FLuc: inactive; B2AR arrestin: inactive; NPSR antagonist: inconclusive

What do the screens show for `CCCCn1c(NC(=O)c2ccccc2)c(C#N)c2nc3ccccc3nc21`?
RORg inh: inconclusive; Gal4-VP16 FLuc: inconclusive; B2AR arrestin: inactive; NPSR antagonist: inconclusive

What do the screens show for `C[C@@H]1CC=C[C@H]2[C@H]1C(=O)N(Cc1ccccc1)[C@H]2c1ccc(F)c(Br)c1`?
RORg inh: inconclusive; Gal4-VP16 FLuc: inconclusive; B2AR arrestin: inactive; NPSR antagonist: 3.98µM

Results for O=C(C1=C(O)C(=O)N(CC2CCCO2)C1c1cccc(Cl)c1)c1ccco1 (centres undefined) ?
RORg inh: inactive; Gal4-VP16 FLuc: inactive; B2AR arrestin: inactive

Results for C[C@@H]1CC[C@H]2[C@H](C)[C@H]3CC[C@H]4C5[C@@H](O)CC6=CC(=O)CC[C@]6(C)[C@H]5C[C@H]4C3C(=O)N2C1 (some centres undefined) ?
RORg inh: inactive; Gal4-VP16 FLuc: inactive
